Only a selection was taken, and the strongest signals are over-represented in it overall.
Experiments:
Assay in all cases: glycan array binding signal (z-score within array); higher = stronger binding
Conditions in all cases: glycan notation: IUPAC condensed, linker removed
Fuc(a1-2)Gal(b1-4)Glc6S = target: Fuc(a1-2)Gal(b1-4)Glc6S
Outline: (§1)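 Glycan array data came from 3228 arrays in the Consortium for Functional Glycomics database, and only arrays with an available protein sequence were kept. Glycan names were put into IUPAC-condensed notation, and columns mapping to the same glycan were averaged. The binding signal is a within-array Z-score, averaged across arrays of one protein sequence run at different concentrations or buffers and across linkers. A negative Z-score can be read as non-binding.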

[1] = target: Fuc(a1-2)[GalNAc(a1-3)]Gal(b1-4)Glc
Outline: as §1

[2] = target: Gal(b1-3)Gal(b1-4)GlcNAc(b1-2)Man(a1-3)[Gal(b1-3)Gal(b1-4)GlcNAc(b1-2)Man(a1-6)]Man(b1-4)GlcNAc(b1-4)GlcNAc
Outline: as §1

[3] = target: Gal(b1-3)GlcNAc(b1-2)Man(a1-3)[Gal(b1-3)GlcNAc(b1-2)Man(a1-6)]Man(b1-4)GlcNAc(b1-4)GlcNAc
Outline: as §1

[4] = target: Gal(b1-3)[Fuc(a1-4)]GlcNAc
Outline: as §1

Gal(b1-4)GlcNAc = target: Gal(b1-4)GlcNAc
Outline: as §1

[5] = target: Gal(b1-4)GlcNAc(b1-3)Gal(b1-3)GlcNAc
Outline: as §1

Gal3S(b1-3)GlcNAc = target: Gal3S(b1-3)GlcNAc
Outline: as §1

Gal3S4S(b1-4)GlcNAc = target: Gal3S4S(b1-4)GlcNAc
Outline: as §1

GalNAc(a1-3)Gal = target: GalNAc(a1-3)Gal
Outline: as §1

GalNAc(a1-3)GalNAc = target: GalNAc(a1-3)GalNAc
Outline: as §1

[6] = target: GalNAc(b1-3)Gal(a1-4)Gal(b1-4)GlcNAc
Outline: as §1

[7] = target: GlcNAc(a1-4)Gal(b1-4)GlcNAc(b1-3)Gal(b1-4)[Fuc(a1-3)]GlcNAc(b1-3)Gal(b1-4)[Fuc(a1-3)]GlcNAc
Outline: as §1

[8] = target: GlcNAc(b1-4)GlcNAc(b1-4)GlcNAc(b1-4)GlcNAc(b1-4)GlcNAc
Outline: as §1

[9] = target: GlcNAc(b1-4)GlcNAc(b1-4)GlcNAc(b1-4)GlcNAc(b1-4)GlcNAc(b1-4)GlcNAc
Outline: as §1

[10] = target: GlcNAc6S(b1-3)Gal(b1-4)GlcNAc
Outline: as §1

[11] = target: Kdn(a2-3)Gal(b1-4)[Fuc(a1-3)]GlcNAc
Outline: as §1

[12] = target: Man(a1-2)Man(a1-2)Man(a1-6)[Man(a1-3)]Man
Outline: as §1

[13] = target: Man(a1-2)Man(a1-3)[Man(a1-2)Man(a1-6)]Man(a1-6)[Man(a1-2)Man(a1-2)Man(a1-3)]Man
Outline: as §1

[14] = target: Man(a1-2)Man(a1-3)[Man(a1-2)Man(a1-6)]Man(a1-6)[Man(a1-3)[Man(a1-6)]Man(a1-6)]Man(b1-4)GlcNAc(b1-4)GlcNAc
Outline: as §1

[15] = target: Man(a1-2)Man(a1-3)[Man(a1-6)]Man(a1-6)[Man(a1-2)Man(a1-3)]Man(b1-4)GlcNAc(b1-4)GlcNAc
Outline: as §1

[16] = target: Man(a1-2)Man(a1-6)[Man(a1-3)]Man(a1-6)[Man(a1-2)Man(a1-2)Man(a1-3)]Man(b1-4)GlcNAc(b1-4)GlcNAc
Outline: as §1

Man(a1-3)[Man(a1-6)]Man = target: Man(a1-3)[Man(a1-6)]Man
Outline: as §1

[17] = target: Man(a1-3)[Man(a1-6)]Man(a1-6)[Man(a1-2)Man(a1-3)]Man(b1-4)GlcNAc(b1-4)GlcNAc
Outline: as §1

[18] = target: Man(a1-3)[Man(a1-6)]Man(a1-6)[Man(a1-3)]Man(b1-4)GlcNAc(b1-4)GlcNAc
Outline: as §1

[19] = target: Man(a1-3)[Man(a1-6)]Man(b1-4)GlcNAc(b1-4)GlcNAc
Outline: as §1

[20] = target: Neu5Ac(a2-3)Gal(b1-4)GlcNAc6S
Outline: as §1

[21] = target: Neu5Ac(a2-3)Gal(b1-4)[Fuc(a1-3)]GlcNAc
Outline: as §1

[22] = target: Neu5Ac(a2-6)Gal(b1-4)GlcNAc
Outline: as §1

[23] = target: Neu5Ac(a2-6)Gal(b1-4)GlcNAc(b1-2)Man(a1-3)Man(b1-4)GlcNAc(b1-4)GlcNAc
Outline: as §1

[24] = target: Neu5Ac(a2-6)Gal(b1-4)GlcNAc(b1-3)Gal(b1-4)GlcNAc
Outline: as §1

[25] = target: Fuc(a1-2)[Gal(a1-3)]Gal(b1-4)GlcNAc
Outline: as §1

[26] = target: Fuc(a1-3)[Gal3S(b1-4)]Glc
Outline: as §1

[27] = target: Gal(b1-3)GalNAc(b1-3)Gal(b1-4)Glc
Outline: as §1

[28] = target: Gal(b1-3)[Neu5Ac(a2-6)]GalNAc
Outline: as §1

Gal3S(b1-4)Glc6S = target: Gal3S(b1-4)Glc6S
Outline: as §1

Gal3S(b1-4)GlcNAc6S = target: Gal3S(b1-4)GlcNAc6S
Outline: as §1

Gal3S6S(b1-4)GlcNAc6S = target: Gal3S6S(b1-4)GlcNAc6S
Outline: as §1

Gal4S6S(b1-4)GlcNAc = target: Gal4S6S(b1-4)GlcNAc
Outline: as §1

Gal6S(b1-4)Glc6S = target: Gal6S(b1-4)Glc6S
Outline: as §1

GlcA(b1-6)Gal = target: GlcA(b1-6)Gal
Outline: as §1

[29] = target: GlcNAc(b1-3)Gal(b1-3)GalNAc
Outline: as §1

[30] = target: GlcNAc(b1-3)[GlcNAc(b1-6)]Gal(b1-4)GlcNAc
Outline: as §1

[31] = target: GlcNAc(b1-3)[GlcNAc(b1-6)]GlcNAc
Outline: as §1

[32] = target: GlcNAc(b1-4)Gal(b1-4)GlcNAc
Outline: as §1

[33] = target: Neu5Ac(a2-3)Gal(b1-3)GalNAc
Outline: as §1

[34] = target: Neu5Ac(a2-3)Gal6S(b1-4)GlcNAc
Outline: as §1

[35] = target: Neu5Gc(a2-3)Gal(b1-4)[Fuc(a1-4)]GlcNAc
Outline: as §1

B1: MVL (Microcystis viridis), Q9RHG4 (protein)
chain: MASYKVNIPAGPLWSNAEAQQVGPKIAAAHQGNFTGQWTTVVESAMSVVEVELQVENTGIHEFKTDVLAGPLWSNDEAQKLGPQIAASYGAEFTGQWRTIVEGVMSVIQIKYTF
glycan array binding signal (z-score) (Fuc(a1-2)Gal(b1-4)Glc6S): -0.234
glycan array binding signal (z-score) [1]: -0.201
glycan array binding signal (z-score) [2]: 1.85
glycan array binding signal (z-score) [3]: 1.51
glycan array binding signal (z-score) [4]: -0.232
glycan array binding signal (z-score) (Gal(b1-4)GlcNAc): -0.227
glycan array binding signal (z-score) [5]: -0.23
glycan array binding signal (z-score) (Gal3S(b1-3)GlcNAc): -0.239
glycan array binding signal (z-score) (Gal3S4S(b1-4)GlcNAc): -0.243
glycan array binding signal (z-score) (GalNAc(a1-3)Gal): -0.231
glycan array binding signal (z-score) (GalNAc(a1-3)GalNAc): -0.243
glycan array binding signal (z-score) [6]: -0.243
glycan array binding signal (z-score) [7]: 0.006
glycan array binding signal (z-score) [8]: 0.051
glycan array binding signal (z-score) [9]: -0.006
glycan array binding signal (z-score) [10]: -0.119
glycan array binding signal (z-score) [11]: -0.121
glycan array binding signal (z-score) [12]: -0.183
glycan array binding signal (z-score) [13]: 7.38
glycan array binding signal (z-score) [14]: 5.26
glycan array binding signal (z-score) [15]: 2.01
glycan array binding signal (z-score) [16]: 6.83
glycan array binding signal (z-score) (Man(a1-3)[Man(a1-6)]Man): -0.232
glycan array binding signal (z-score) [17]: 2.68
glycan array binding signal (z-score) [18]: 2.72
glycan array binding signal (z-score) [19]: 1.59
glycan array binding signal (z-score) [20]: -0.238
glycan array binding signal (z-score) [21]: -0.23
glycan array binding signal (z-score) [22]: -0.241
glycan array binding signal (z-score) [23]: 0.179
glycan array binding signal (z-score) [24]: -0.236

B2: Annexin-A1 (Mus musculus), P10107 (protein)
chain: MAMVSEFLKQARFLENQEQEYVQAVKSYKGGPGSAVSPYPSFNVSSDVAALHKAIMVKGVDEATIIDILTKRTNAQRQQIKAAYLQENGKPLDEVLRKALTGHLEEVVLAMLKTPAQFDADELRGAMKGLGTDEDTLIEILTTRSNEQIREINRVYREELKRDLAKDITSDTSGDFRKALLALAKGDRCQDLSVNQDLADTDARALYEAGERRKGTDVNVFTTILTSRSFPHLRRVFQNYGKYSQHDMNKALDLELKGDIEKCLTTIVKCATSTPAFFAEKLYEAMKGAGTRHKALIRIMVSRSEIDMNEIKVFYQKKYGISLCQAILDETKGDYEKILVALCGGN
glycan array binding signal (z-score) (Fuc(a1-2)Gal(b1-4)Glc6S): 1.79
glycan array binding signal (z-score) [25]: -0.684
glycan array binding signal (z-score) [26]: -0.177
glycan array binding signal (z-score) [27]: -0.151
glycan array binding signal (z-score) [28]: -0.343
glycan array binding signal (z-score) (Gal3S(b1-4)Glc6S): 3.21
glycan array binding signal (z-score) (Gal3S(b1-4)GlcNAc6S): 1.83
glycan array binding signal (z-score) (Gal3S6S(b1-4)GlcNAc6S): 7.38
glycan array binding signal (z-score) (Gal4S6S(b1-4)GlcNAc): 1.13
glycan array binding signal (z-score) (Gal6S(b1-4)Glc6S): 3.55
glycan array binding signal (z-score) (GlcA(b1-6)Gal): 0.482
glycan array binding signal (z-score) [29]: -0.049
glycan array binding signal (z-score) [30]: -0.758
glycan array binding signal (z-score) [31]: -0.452
glycan array binding signal (z-score) [32]: -0.318
glycan array binding signal (z-score) (Man(a1-3)[Man(a1-6)]Man): -0.165
glycan array binding signal (z-score) [18]: -0.176
glycan array binding signal (z-score) [33]: -0.573
glycan array binding signal (z-score) [34]: -0.076
glycan array binding signal (z-score) [35]: -0.436

From the supplement of paper PMC8728848
